Common to all, as to experiment: inhibition of PEG-3 promoter-driven reporter – cell-based, HeLa, luciferase, CREF/GAPDH counter-screen panel, dose response (AID 624167)
A general note: Counterscreens check selectivity or assay interference.

The target in test [1] is PEG-3 (UniProt Q6IN02). The conditions noted are these: CREF/GAPDH counter-screens; HeLa PEG-Prom luciferase reporter, overnight, run 1, dose range 1, at 100 µM (top of the series) unless noted.
Test [2] addresses PEG-3 (UniProt Q6IN02). The conditions noted are these: CREF/GAPDH counter-screens; HeLa PEG-Prom luciferase reporter, overnight, run 2, dose range 1, at 100 µM (top of the series) unless noted.
Test [3] has as its system Rat fibroblasts (CREF). The conditions noted are these: CREF/GAPDH counter-screens; run 1, dose range 1, at 100 µM (top of the series).
The subject of test [4] is Rat fibroblasts (CREF). Conditions: CREF/GAPDH counter-screens; run 2, dose range 1, at 100 µM (top of the series).

In PubChem BioAssay one finds inhibition data, which are given here for 39 molecules.

Chain of PEG-3 (Q6IN02 whole entry, looked up): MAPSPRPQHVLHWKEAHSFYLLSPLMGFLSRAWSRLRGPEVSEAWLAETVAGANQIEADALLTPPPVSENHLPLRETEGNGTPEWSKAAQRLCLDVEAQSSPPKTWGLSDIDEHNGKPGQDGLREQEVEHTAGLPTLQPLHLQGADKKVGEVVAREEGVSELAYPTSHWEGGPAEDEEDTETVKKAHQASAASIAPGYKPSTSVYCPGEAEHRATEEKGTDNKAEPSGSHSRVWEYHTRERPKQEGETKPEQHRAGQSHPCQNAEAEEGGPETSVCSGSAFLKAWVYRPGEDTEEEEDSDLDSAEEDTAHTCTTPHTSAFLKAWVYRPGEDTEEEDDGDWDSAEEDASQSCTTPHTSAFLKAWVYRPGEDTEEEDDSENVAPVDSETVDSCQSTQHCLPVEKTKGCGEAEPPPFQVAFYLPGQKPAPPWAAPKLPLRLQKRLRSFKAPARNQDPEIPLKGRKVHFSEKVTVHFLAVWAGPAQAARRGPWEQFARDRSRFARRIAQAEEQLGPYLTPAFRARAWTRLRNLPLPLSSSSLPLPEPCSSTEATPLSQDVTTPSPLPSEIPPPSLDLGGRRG

As usually defined, the inhibition is the change of the read-out against control, counted positive when it falls. Take `O=Nc1c(O)ccc2cc(S(=O)(=O)O)ccc12`: the inhibition in the test with PEG-3 [1] was found to be 84.7%; in the test with PEG-3 [2], 89.5%.
As to `CC(=O)c1c(NCCc2ccccc2)nc(=S)n(-c2ccccc2)c1C`, the figures for the inhibition with PEG-3 [1] and with PEG-3 [2] were 99.6% and 99%, respectively.
Regarding `COc1ccc(C(=O)Nc2cccc(C(=O)N/N=C/c3ccc(OC)cc3OC)c2)cc1`, the inhibition came out at 84.1% in the test with PEG-3 [1] and 93.1% with PEG-3 [2].
Consider `CCCC(=O)NC(c1ccc(OC)cc1)c1ccc2cccnc2c1O` (stereo unspecified), for which the inhibition worked out at 66.6% with PEG-3 [1], 88.5% in the test with PEG-3 [2], 28.1% in the test with Rat fibroblasts (CREF) [3] and 99.5% with Rat fibroblasts (CREF) [4].
In the case of `COc1ccc(NS(=O)(=O)c2ccc3ccccc3c2)c2ncccc12`, the values for the inhibition with PEG-3 [1] and with PEG-3 [2] were 57.9% and 73.1%, respectively.
Turning to `CCCSc1ccc2nc(-c3ccccc3)cn2c1`, the inhibition with PEG-3 [1] came to 98.4%; with PEG-3 [2] it was 98.8%; in the test with Rat fibroblasts (CREF) [3], 92.4%; with Rat fibroblasts (CREF) [4] it was 95.7%.
Take `CN(C)c1ccc(/C=C/c2ccc3ccccc3n2)cc1`: the inhibition in the test with PEG-3 [1] stood at 96.6%; with PEG-3 [2] it was 96%; with Rat fibroblasts (CREF) [3], 96.6%; in the test on Rat fibroblasts (CREF) [4], 95.8%.
For `O=C(Nc1ccc(-c2cn3ccsc3n2)cc1)c1ccc(F)c(S(=O)(=O)N2CCOCC2)c1`, the figures for the inhibition in the test with PEG-3 [1] and with PEG-3 [2] were 0.918% and -62.2%, respectively.
For the molecule `COC1CC(C)C(OC)c2cc(O)cc(c2O)NC(=O)C(C)=CC=CC(C)C(OC(N)=O)C(C)=CC(C)C1OC` (stereo unspecified), the inhibition turned out to be 94% with PEG-3 [1], 100% with PEG-3 [2], 97.1% with Rat fibroblasts (CREF) [3] and 98.6% in the test with Rat fibroblasts (CREF) [4].
As to `CCOc1ccc2[nH]c3c(NCCc4ccc(OC)c(OC)c4)ncnc3c2c1`, the inhibition in the test with PEG-3 [1] stood at 99%; with PEG-3 [2] it was 100%.
On to `O=C(O)c1cccc(COc2ccc(CO)cc2Cl)c1`, for which the inhibition was found to be 97.3% in the test with PEG-3 [1], 102% with PEG-3 [2], 91.5% in the test with Rat fibroblasts (CREF) [3] and 91.1% in the test on Rat fibroblasts (CREF) [4].
Consider `Cc1ccc(NCCN(C)C)c2c(=O)c3cc(O)ccc3sc12`, for which the results for the inhibition with PEG-3 [1] and with PEG-3 [2] were 97.5% and 102%, respectively.
`CCCCC(=O)NC(c1ccc(OC)cc1)c1ccc2cccnc2c1O` (stereo unspecified): the inhibition is 73.4% in the test with PEG-3 [1], 80.2% in the test with PEG-3 [2], 35.2% with Rat fibroblasts (CREF) [3] and 28.7% with Rat fibroblasts (CREF) [4].
Consider `CC(C)CC(=NNC(=O)c1ccncc1)c1cc(Cl)ccc1O`, for which the inhibition in the test with PEG-3 [1] was 76.9%; with PEG-3 [2], 93.6% [run 2, dose range 1, at 50 µM]; in the test on Rat fibroblasts (CREF) [3] it was 73.9%; in the test on Rat fibroblasts (CREF) [4], 81.7%.
Regarding `CCCCCCCn1c(=N)n(CC(=O)c2ccco2)c2ccccc21`, the inhibition with PEG-3 [1] was determined as 102%; with PEG-3 [2] it was 100%; in the test on Rat fibroblasts (CREF) [3], 95.9%; with Rat fibroblasts (CREF) [4], 98%.
For `Cc1cc(C)c2ccc(N)nc2c1O`, the inhibition is 70.1% [run 1, dose range 1, at 50 µM] in the test with PEG-3 [1] and 67.1% [run 2, dose range 1, at 50 µM] in the test with PEG-3 [2].
With `CN(C)CC1CCC/C(=C\c2ccc(OC(=O)/C=C/c3ccccc3)cc2)C1=O` (stereo unspecified), the inhibition with PEG-3 [1] is 97.5%; with PEG-3 [2], 102%.
As for `O=C(O)c1cccc(COc2ccccc2Cl)c1`, the inhibition in the test with PEG-3 [1] is 96.7%; with PEG-3 [2], 87.5%; with Rat fibroblasts (CREF) [3] it was 97%; with Rat fibroblasts (CREF) [4], 72.1%.
With `Clc1ccccc1/C=C/c1nc(-c2ccccn2)no1`, the inhibition with PEG-3 [1] worked out at 87.3%; with PEG-3 [2], 96.5%; with Rat fibroblasts (CREF) [3], 89.2%; in the test on Rat fibroblasts (CREF) [4], 76.1%.
In the case of `Cc1c(OCC(=O)NC2CC(C)(C)NC(C)(C)C2)ccc2c1oc(=O)c1ccccc12`, the figures for the inhibition in the test with PEG-3 [1] and with PEG-3 [2] were 98% and 101%, respectively.
Take `CN1CCC(N(C)C(=O)/C=C/c2cn(-c3ccccc3)nc2-c2cccs2)CC1`: the inhibition in the test with PEG-3 [1] and with PEG-3 [2] was 102% in each case.
As to `CCCC(=O)NC(c1ccc(Cl)cc1)c1ccc2cccnc2c1O` (stereo unspecified), the inhibition with PEG-3 [1] came out at 99.9%; with PEG-3 [2], 98.7%; in the test with Rat fibroblasts (CREF) [3], 12.3%; with Rat fibroblasts (CREF) [4], 28.1%.
Take `CCCC(=O)NC(c1cccc([N+](=O)[O-])c1)c1ccc2cccnc2c1O` (stereo unspecified): the inhibition with PEG-3 [1] was 75.7% [run 1, dose range 1, at 50 µM]; with PEG-3 [2], 98.9%.
Turning to `NC(N)=N/N=C/c1cccc(Cl)c1Cl`, the inhibition in the test with PEG-3 [1] is 97.9%; with PEG-3 [2], 99.4%.
Consider `CCOC(=O)c1c(NC(=O)COc2ccccc2F)sc2c1CC(C)(C)NC2(C)C`, for which the inhibition with PEG-3 [1] was determined as 89.1%; in the test with PEG-3 [2] it was 102%.
Consider `Cc1nc(-c2ccc(NC(=O)c3ccco3)cc2)cs1`, for which the inhibition with PEG-3 [1] was 98.9%; in the test with PEG-3 [2], 99.3%; with Rat fibroblasts (CREF) [3], 93.3%; in the test on Rat fibroblasts (CREF) [4] it was 95.8%.
In the case of `Cc1ccc(C(=O)N(CCCN(C)C)c2nc3ccc(Cl)cc3s2)cc1C`, the inhibition in the test with PEG-3 [1] was determined as 99.5%; with PEG-3 [2], 101%.
In the case of `O=C(c1ccco1)N1CCN(C(c2ccccc2Cl)c2nnnn2Cc2cccs2)CC1` (stereo unspecified), the inhibition with PEG-3 [1] was 63%; with PEG-3 [2], 44.9%; in the test on Rat fibroblasts (CREF) [3], -23.5%; in the test on Rat fibroblasts (CREF) [4], -17.6%.
Take `Oc1ccc(C23CCCC2C2(CCCC2)c2ccc(O)cc2O3)c(O)c1` (stereo unspecified): the inhibition with PEG-3 [1] turned out to be 99.4%; in the test with PEG-3 [2], 95.5%.
For `CN=c1scc(-c2cccs2)n1/N=C/c1ccccc1O`, the inhibition with PEG-3 [1] is 93.6%; in the test with PEG-3 [2], 102%; with Rat fibroblasts (CREF) [3], 98.2%; with Rat fibroblasts (CREF) [4], 97.1%.
Turning to `COc1ccc(-c2cc(C(F)F)n3ncc(C(=O)n4ccnc4C)c3n2)cc1`, the values for the inhibition in the test with PEG-3 [1] and in the test with PEG-3 [2] were 99.6% and 101%, respectively.
For `CNCC[C@@H](Oc1ccc(C(F)(F)F)cc1)c1ccccc1`, in that order: 98.7% and 100%.
Turning to `CCCCCc1ccc(OCCCC[n+]2cccc(C)c2)c(CCCCC)c1`, the inhibition with PEG-3 [1] was 98.6%; with PEG-3 [2] it was 101%.
Turning to `CN(C)C=NC(=O)c1[nH]c2ccc(Cl)cc2c1-c1ccccc1`, the values for the inhibition with PEG-3 [1] and with PEG-3 [2] were 98.6% and 96.5%, respectively.
As to `COc1cc(OC)c2cc(C(=O)N/N=C/c3ccccc3O)[nH]c2c1`, the inhibition came out at 95.8% in the test with PEG-3 [1], 95.1% with PEG-3 [2], 67.5% in the test with Rat fibroblasts (CREF) [3] and 65.2% in the test on Rat fibroblasts (CREF) [4].
For `O=[N+]([O-])c1nn(-c2ccc3c(c2)OCCO3)n(O)c1=Nc1ccc(Cl)cc1`, in that order: 48.4%, 73.7%, 13.6% and 8.03%.
Take `COc1ccc(C(=O)NNC(=O)c2ccccn2)cc1`: the inhibition in the test with PEG-3 [1] is 102%; in the test with PEG-3 [2], 95.9%; in the test on Rat fibroblasts (CREF) [3], 100%; in the test with Rat fibroblasts (CREF) [4], 98.5%.
Regarding `O=C(Nc1cccc(C(=O)O)c1)Nc1ccc2c(c1)OCO2`, the inhibition amounted to 95.9% with PEG-3 [1], 94.8% with PEG-3 [2], 84.8% in the test on Rat fibroblasts (CREF) [3] and 85.5% with Rat fibroblasts (CREF) [4].
Consider `COc1ccc(CCN2C(=O)C=CC2=O)cc1OC`, for which the inhibition worked out at 102% with PEG-3 [1], 101% with PEG-3 [2], 99.5% in the test on Rat fibroblasts (CREF) [3] and 98.6% in the test on Rat fibroblasts (CREF) [4].
